Results taken from PubChem BioAssay AID797 (University of Pittsburgh Molecular Library Screening Center, 2007).
Among all 200,000 compounds or so, about 110 (0.055%) were called active. Cut-off read from the data, not from the text of the source: active = inhibition above about 50%; inactive = the rest. Many of the other results were omitted from the sample, so actives are more common in it than they were. Where a SMILES comes first, the peptide text is derived from it. [ ]: non-standard residue; d: D form. ξ: configuration not given here. ξM = CSCCC(N)C(=O)O

Biological target: Serine/threonine-protein kinase D1 (Homo sapiens) (UniProt Q15139)
Sequence (Q15139 whole entry, looked up): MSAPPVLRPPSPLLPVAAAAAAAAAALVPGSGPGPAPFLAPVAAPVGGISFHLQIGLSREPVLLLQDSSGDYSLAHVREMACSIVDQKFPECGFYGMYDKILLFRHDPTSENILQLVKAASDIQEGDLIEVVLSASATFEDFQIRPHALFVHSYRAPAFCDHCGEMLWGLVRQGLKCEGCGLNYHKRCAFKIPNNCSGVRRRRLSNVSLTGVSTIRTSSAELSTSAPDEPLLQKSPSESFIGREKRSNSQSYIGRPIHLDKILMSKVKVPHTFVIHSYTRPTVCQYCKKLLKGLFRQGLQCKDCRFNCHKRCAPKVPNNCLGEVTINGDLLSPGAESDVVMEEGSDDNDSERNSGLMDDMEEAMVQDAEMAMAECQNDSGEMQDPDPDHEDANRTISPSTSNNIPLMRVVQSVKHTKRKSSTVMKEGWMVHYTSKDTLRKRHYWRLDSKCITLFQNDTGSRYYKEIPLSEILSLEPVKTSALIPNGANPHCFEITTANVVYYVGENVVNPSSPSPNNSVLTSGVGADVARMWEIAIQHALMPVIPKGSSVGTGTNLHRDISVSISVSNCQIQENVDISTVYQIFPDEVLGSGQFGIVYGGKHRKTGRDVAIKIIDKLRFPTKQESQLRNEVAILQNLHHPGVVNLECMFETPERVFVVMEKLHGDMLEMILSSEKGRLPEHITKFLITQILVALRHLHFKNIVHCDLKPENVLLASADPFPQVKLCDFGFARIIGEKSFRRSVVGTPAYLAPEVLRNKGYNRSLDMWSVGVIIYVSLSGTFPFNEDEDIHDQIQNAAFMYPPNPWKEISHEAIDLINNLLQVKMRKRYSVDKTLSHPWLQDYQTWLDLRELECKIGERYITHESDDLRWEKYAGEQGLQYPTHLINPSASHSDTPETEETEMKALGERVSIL
Test: inhibitors of human PKD1 kinase, biochemical, fluorescence polarization (AID 797)
Details: PKD1 kinase fluorescence polarization assay; active compounds read high; concentration not given here

inhibition, inactive:
Cc1ccc(NC(=O)CN2CCC(C(N)=O)CC2)cc1[N+](=O)[O-] 5.71%
CCC(=O)NC(=S)Nc1ccc(NC(=O)c2ccco2)c(Cl)c1 -0.32%
CN(C)/C=C(\C#N)C(=O)c1cccnc1Oc1cccc(F)c1 5.99%
c1ccc(-c2csc(N3CCc4ccccc4C3)n2)cc1 -5.96%
CCC(C)NC(=O)/C=C/c1ccc(S(=O)(=O)NCc2ccco2)cc1 (stereo not given) 7.02%
S=C(NC1CCCCC1)NN1CCOCC1 -5.63%
O=C(OC1CCOC1=O)c1cccc(S(=O)(=O)Nc2ccc(F)cc2)c1 (stereo not given) 1.98%
Cc1cc(N2CCN(C)CC2)nc2ccc(NC(=S)N3CCOCC3)cc12 -7.15%
Nc1cccc(-c2cc(-c3ccccc3)nc(-c3cccc(N)c3)n2)c1 -18.9%
C=CCNC(=S)N1CCN(CCN=Cc2c(C)[nH]n(-c3ccc([N+](=O)[O-])cc3)c2=O)CC1 -2.35%
COc1ccc(S(=O)(=O)N2CCN(C(=O)NC3CCCCC3)CC2)cc1 -1.15%
Cc1ccc(NC(=O)Cn2c(=O)n(CCC(=O)NC3CCN(Cc4ccccc4)CC3)c(=O)c3ccccc32)cc1 0.69%
Cc1c(C(=O)NCCN2C(=O)S/C(=C\c3cccs3)C2=O)cccc1[N+](=O)[O-] 8.76%
COc1cc(OC)c(C(=O)OC(C)C(=O)Nc2cc(C(F)(F)F)ccc2Cl)cc1OC (stereo not given) 8.47%
COC(=O)CNC(=O)C(CCSC)NC(C)=O (stereo not given) (Ac-[ξM]-Gly-OMe) 9.67%
COc1cc(OC)c(C2=NOC(C(=O)Nc3c(C)n(C)n(-c4ccccc4)c3=O)C2)cc1Cl (stereo not given) 5.19%
O=C(CN1CCN(c2ccc(O)cc2)CC1)Nc1cc(S(=O)(=O)N2CCOCC2)ccc1Cl 1.7%
Cc1cc(C(=O)CC#N)c(C)n1-c1c(C)n(C)n(-c2ccccc2)c1=O -2.44%
O=C(NCCN1CCOCC1)Nc1cccc(Cl)c1 -8.08%
CCn1nc(C)c(/C=N/NC(=O)Cc2ccc(Cl)cc2)c1C 3.28%
C=CCC(C(=O)c1ccccc1)[N+](C)(C)CC=C (stereo not given) -3.34%
O=[N+]([O-])c1cc(S(=O)(=O)N2CCCC2)ccc1NN=C1CCCC1 2.42%
COc1ccc(-c2ccc(CCC(=O)O)n2-c2ccc(O)cc2)cc1 -3.57%
Cc1cn(C)c(=O)n(C)c1=O 1.43%
CCN(CC)CCNC(=O)CCCCCn1c(=O)[nH]c2cc(C(=O)OC)ccc2c1=O -5.2%
O=C(NC1(C(F)(F)F)NC(=O)N(C2CCCCC2)C1=O)c1ccco1 (stereo not given) -4.49%
Cn1c(=O)c2cc(S(=O)(=O)NCCC(=O)Nc3ccc(F)cc3F)ccc2n(C)c1=O -2.88%
O=C(CCc1ccccc1)NNC(=O)c1ccc(Br)cc1 4.58%
COc1ccc(S(=O)(=O)Nc2cccnc2)c(Cl)c1Cl -2.39%
CCCCN(CC(=O)NC(C)(C)C)C(=O)C(=O)Nc1ccc2c(c1)OCCO2 1.16%
CC1(C)CC(=O)C2=C(C1)N=C1SCCC(=O)N1C2c1ccc(C(F)(F)F)cc1 (stereo not given) -8.04%
O=Cc1ccc(Oc2cccc(C(F)(F)F)c2)nc1 7.02%
OC(CNCc1ccc(Cl)c(Cl)c1)c1ccccc1 (stereo not given) -3.03%
COc1cc2c(cc1OC)C(Nc1ccc(S(N)(=O)=O)cc1)=NC(C)(C)C2 -5.13%
N#Cc1cccc(Nc2c3c(nc4ccccc24)CCCC3)c1 1.12%
CC1(C)C(C=C(Cl)Cl)C1C(=O)N(Cc1ccc(Cl)cc1)C1CCS(=O)(=O)C1 (stereo not given) 0.63%
COc1ccc(NC(=O)CC2C(=O)OCC3CCCCN32)cc1Cl (stereo not given) -6.39%
Cc1onc(C(=O)NCc2ccc(F)cc2)c1[N+](=O)[O-] 0.1%
CCNC(=O)CC1C(=O)N(c2ccc(F)cc2)C(=O)N1Cc1cccs1 (stereo not given) 4.62%
C#CCOCCOCCOCCNc1nc(N2CCN(C(=O)[C@H](CCCCN)n3cc([C@@H](N)C(C)CC)nn3)CC2)nc(N2CCN(C(=O)[C@H](Cc3ccc(O)cc3)n3cc([C@@H](N)C(C)CC)nn3)CC2)n1 (stereo not given in full) -0.05%
CC(=O)Nc1ccc(S(=O)(=O)N(CCc2ccccc2)CC(=O)N/N=C/c2ccc(C(=O)O)cc2)cc1 5.13%
Cc1ccc(O)c(-c2cc(C(=O)NCc3ccccc3)[nH]n2)c1 -6.87%
CCCn1c(NC(=O)C23CC4CC(CC(O)(C4)C2)C3)nc2ccccc21 -0.11%
CCN(CC)CC1(O)CCN(C(=O)c2ccc(Cl)c(Cl)c2)CC1 6.8%
COc1ccc(/C=N/n2c(C)cc(C)cc2=O)cc1 -7.11%
Cc1ccccc1NS(=O)(=O)CCCCC(Cl)(Cl)Cl -2.05%
COC(=O)c1ccccc1SC1CC(=O)N(c2cccc(C)c2)C1=O (stereo not given) -3.82%
Brc1c(CSc2nncc3ccccc23)nc2ccccn12 7.29%
CCN1CN(Cc2ccccc2)CNC1=S -12%
O=C(NN1C(=O)C2C3C=CC(O3)C2C1=O)c1ccncc1 (stereo not given) -9.52%
